The campaign covered roughly 94,000 compounds. About 6,200 (6.6%) were called active. A call without a number means that no potency is given here. About 31% were inconclusive and are not listed. The call rests on the fitted dose curve; in most records, active means well fitted inhibition curve with a large enough effect; inconclusive means small, poorly fitted or top-dose-only effect; inactive means flat fitted curve, though single readings scatter. For the sample, actives were picked, then their nearest neighbours and some compounds at random.
Potency means the concentration at half of the fitted maximal effect.

A short description of the experiment: Cytotoxic Profiling in HEK 293 Cell Line of Diverse Libraries Using Quantitative High-Throughput Screening. Further: nearly all actives have a fitted effect of over 60% in size. Particulars: HEK 293 viability, ATP luminescence (CellTiter-Glo), 48-72 h; series mostly up to 115 µM. The method in brief: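 Cells seeded first (HEK 293, 250 cells/well), then compound added by pintool. Incubation ran 48 or 72 hr at 37 degree Celsius. CellTiter-Glo was added and luminescence imaged after 10 min at room temperature.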
For the compound `CCCCN1C(=O)[C@@H]2C[C@@H](O)CN2C2(CN(CC(C)C)C2)C1=O`, the Potency entry is “inactive”. Then `COCCn1c(C)cnc1CC1CCN(C(=O)c2ccc(OC)cc2OC)CC1`, with “inactive”; and `COCCOc1cc(=O)n2c(c1C(=O)NCc1ccccc1)CCOCC2`, with “inactive”; and `Cc1nn(-c2ccccc2)c2c1C(C(C)C)N(C1CN(C(=O)c3ccccc3Cl)C1)C2=O` (stereo not drawn), with “inactive”. Then `O=C(C1CCOC1)N1CCC(N(Cc2ccccc2)C2CCOCC2)CC1` (stereo not drawn), with 89.1 µM (active); and `COc1ccc(F)cc1-c1ncc2c(n1)OCCN(CC1CC1)C2=O`, with “inactive”. Take `O=C(c1ccccc1)N1CCC2(CC(c3cccnc3)=NO2)C1` (stereo not drawn): the Potency result was “inactive”.

As to `CCOc1ccc2c(n1)CCN(C(=O)c1nccn1C)C2`, the Potency result is “inactive”. Consider `CCOCC(=O)N1[C@@H]2CC[C@H]1CC(NC(=O)c1ccc(F)cc1)C2` (stereo partly drawn), for which the Potency entry was “inactive”. Then `O=C(C1CCCN(c2ccnc3ccnn23)C1)N1CCCCC1` (stereo not drawn), with “inactive”. Then `COc1cccc(CC(=O)N2CCC(N3C(=O)CCC3C(=O)NCc3ccccc3)CC2)c1` (stereo not drawn), with “inactive”. Then `O=C1CC(c2ccccc2)N(Cc2ccncc2)CCCN(C(=O)COc2ccccc2)CCN1` (stereo not drawn), with “inactive”.

For `COc1ccccc1CNC(=O)c1nn(CC2CC2)c2c1CNCC2`, the Potency entry was “inactive”.

As for `Fc1ccc(CN2CCOC[C@H]2c2ncc(-c3cccnc3)[nH]2)cc1`, the Potency result is “inactive”. As for `CCc1cccc(NC(=O)N2[C@@H]3CC[C@H]2CC(NC(=O)c2ccc(F)cc2)C3)c1` (stereo partly drawn), the Potency is 39.8 µM (active).

As to `CC(C)(C)n1nnnc1C1CC2(CCOCC2)C(=O)N1Cc1cccc(F)c1` (stereo not drawn), the Potency result was “inactive”. `COc1ccc(NC(=O)N2C[C@@H](F)C[C@H]2C(=O)N2CCCCC2)c(C)c1`: the Potency entry was “inactive”.

Turning to `COc1ccccc1-n1c(=O)c(C(=O)N2CCN(Cc3ccccc3)CC2)nc2cccnc21`, the Potency result is “inactive”. As for `COc1ccc(C(=O)NCC23CCC=C2N(C)C(=O)CC3)cc1OC` (stereo not drawn), the Potency entry was “inactive”. As to `CCOc1ccccc1NC(=O)Cn1c(=O)n(-c2ccccc2)c(=O)c2c1cc(C)n2C`, the Potency entry was “inactive”. Then `Cc1c(C(=O)N2CCn3nc(CO)cc3C2)cnc2cc(=O)[nH]n12`, with “inactive”. The figure for `Cc1ccc(C(=O)N2CCC(CCC(=O)N3CCc4ccccc4C3)CC2)cc1` is 44.7 µM (active); for `O=C(C1CCc2nnc(C3CCN([S+](=O)([O-])c4ccccc4)CC3)n21)N1CCOCC1` (stereo not drawn) it is “inactive”. Then `COCC(=O)N1CCC(C(=O)N2CCCC(c3nc4ncccc4[nH]3)C2)CC1` (stereo not drawn), with “inactive”; and `CN1C[C@H](NCc2nccn2C)CCC[C@@H](C(=O)NC2CC2)CC1=O`, with “inactive”; and `Cc1ccc(NC(=O)CC2CCCN(c3cn[nH]c(=O)c3)C2)cc1F` (stereo not drawn), with “inactive”.

In the case of `CCOc1ccc2c(n1)CCN(C(=O)C(C)C)C2`, the Potency result was “inactive”. Then `CCOc1ccc(NC(=O)Cn2nc3n(c2=O)CCN(Cc2ccccc2C)C3=O)cc1`, with “inactive”; and `CC(C)Oc1cccc(-c2n[nH]c3c2CC(=O)N(Cc2ccccc2)C3)c1`, with “inactive”. Then `CN(C)CC(O)COc1ccc(CN(C)C2CCSCC2)cc1` (stereo not drawn), with “inactive”; and `O=C(c1ccc(Cl)cc1)N1CCCC(n2cc(-c3nc(-c4ccccc4)no3)nn2)C1` (stereo not drawn), with 35.5 µM (active). The entry for `COc1ccc(C2Cn3nnc(C(=O)N4CCC(C(=O)NCc5ccc(C)cc5)CC4)c3CO2)cc1` (stereo not drawn) is “inactive”; for `CC1=C[C@@H](CN2CCN(CCO)CC2)[C@H](C(C)C)C[C@H]1Cc1nnc(-c2ccc(C)cc2)o1` it is 31.6 µM (active).

On to `CC(c1cccs1)N(C)Cc1ccncc1` (stereo not drawn), for which the Potency entry was “inactive”. Then `Cc1cccc(OCC(=O)N2CCCC(n3cc(-c4noc(C)n4)nn3)C2)c1` (stereo not drawn), with “inactive”; and `COc1ccc(C2Cn3cnc(C(=O)N4CCC(C(=O)NCc5cccc(F)c5)CC4)c3CO2)cc1` (stereo not drawn), with “inactive”. Then `N#Cc1ccc(CN2C[C@@H]3C[C@H]2C(=O)Nc2ccccc2O3)cc1`, with “inactive”; and `O=[S+]([O-])(c1ccccc1)N1CCCC2(CC(c3ccccn3)=NO2)C1` (stereo not drawn), with “inactive”. Then `Cc1ccc([S+](=O)([O-])N2CCC3(CC2)CC(=O)N(c2ccccc2)c2ccccc2O3)cc1`, with 25.1 µM (active). Regarding `COCCN1CCOC[C@H]2CCN(C(=O)c3sc(C)nc3C)C[C@H]21`, the Potency entry was “inactive”.

Turning to `Cc1nccn1CC(=O)NCC1CCN(c2cc(-c3ccccc3)[nH]n2)CC1`, the Potency result was “inactive”. The entry for `CCN1C(=O)COC[C@@H]1C(O)c1ccc(NC(=O)Cc2ccc(OC)cc2)cc1` (stereo partly drawn) is “inactive”; for `CNC(=O)c1cc[nH]c1C1CCCN(C(=O)c2noc(C)c2Cn2cccn2)C1` (stereo not drawn) it is “inactive”. As to `Cc1cc(C(=O)NCC2Cn3cccc3C(=O)N2CC(C)C)n(C)n1` (stereo not drawn), the Potency entry is “inactive”. Then `Fc1ccc(Cc2nc3nccc(-c4cc5ccccc5o4)n3n2)cc1`, with “inactive”; and `COc1ccc(C(=O)N2CCCC(n3cc(-c4nc(C5CC5)no4)nn3)C2)cc1` (stereo not drawn), with “inactive”; and `O=C(NCc1cccc(C(F)(F)F)c1)c1nn(CCOc2ccccc2)c2c1CNCC2`, with 28.2 µM (active). For `COCCCNC(=O)N1CCC(Cc2noc(-c3ccncc3)n2)C1` (stereo not drawn), the Potency result is “inactive”. The entry for `CC(Cn1cncn1)Nc1nc(-c2ccncc2)nc2c1cnn2C` (stereo not drawn) is “inactive”; for `Cn1ncc2c(C(=O)NCc3ccc(C(F)(F)F)cc3)cc(C3C=C(C(F)(F)F)C=CC3)nc21` (stereo not drawn) it is “inactive”; for `O=C1N2CCCC2CN1C1CCN(Cc2ccsc2)CC1` (stereo not drawn) it is “inactive”. The entry for `O=C1OCCN1C1CCN(S(=O)(=O)c2ccccc2)CC1` is “inactive”; for `c1ccc2c(CN3CCC[C@H]3c3nc(-c4ccnc(N5CCOCC5)c4)no3)c[nH]c2c1` it is 89.1 µM (active). The entry for `O=C(Cc1cccnc1)NC1CC(=O)N(Cc2cccc3ccccc23)C1` (stereo not drawn) is “inactive”; for `COCCCn1c(=O)c(C(=O)N2CCN(C(=O)c3ccccc3)CC2)nc2cccnc21` it is “inactive”; for `COc1cccc(CN2CC(O)CN(S(C)(=O)=O)CC2=O)c1OC` (stereo not drawn) it is “inactive”.

Turning to `CO[C@H]1CN(C(C)C)[C@H]1C1CCN(C(=O)NCCc2ccccc2)CC1`, the Potency entry is “inactive”.

As for `CC(C)(C)c1csc(NC(=O)c2ccc3c(c2)OCCN(C2CCC2)C3)n1`, the Potency was 50.1 µM (active). The entry for `CCOCC(=O)Nc1nn(-c2cccc(F)c2)c2cccc(N3CCOC3=O)c12` is “inactive”; for `O=C(NCCc1nc(-c2ccccc2)cs1)C1NCCc2[nH]cnc21` (stereo not drawn) it is “inactive”; for `CC(=O)N1Cc2ccccc2CC2(CCCCN2C)C1` (stereo not drawn) it is “inactive”. For the compound `CC(=O)Nc1cccc(-c2nnc3n2CCCC3)c1`, the Potency result is “inactive”. Then `O=C(NCc1ccc(C(F)(F)F)cc1)c1ccc2nnc(-c3ccc(C(F)(F)F)cc3)n2c1`, with 35.5 µM (active).

Consider `OCc1ccc(-c2cc(-c3cccnc3)c3cncn3c2)cc1`, for which the Potency entry is “inactive”. Then `Cc1ccc(NC(=O)c2cc(C(C)(C)C)nc3c2cnn3C)cc1`, with 79.4 µM (active); and `CNC(=O)[C@@H](Cc1ccccc1)N1CCC[C@H]1C(=O)N1CCC1`, with “inactive”. The entry for `O=C(NC1CCCc2c1[nH]c1ccc(F)cc21)c1ccccn1` (stereo not drawn) is “inactive”; for `COCc1nc(C2CCN(C(=O)c3ccoc3)C2)no1` (stereo not drawn) it is “inactive”.

For the compound `COc1cccc(CN2CC[C@@](C)(O)[C@H](N3CCCC3)C2)c1`, the Potency entry is “inactive”.

Regarding `CN(C)[C@@H]1[C@@H](NC(=O)CCn2cnc3ccccc3c2=O)[C@H]2CCO[C@H]21`, the Potency entry is “inactive”.

Consider `COc1ccc(-n2c(=O)c(C(=O)NCC3CC3)nc3cccnc32)cc1`, for which the Potency entry was “inactive”. The entry for `CCCn1cnc2c1CN(S(=O)(=O)c1ccc(C#N)cc1)[C@H](C(=O)OC)C2` is “inactive”; for `Cc1ccccc1C(=O)N1CCN(c2nccc(Nc3ccccc3Cl)n2)CC1` it is 35.5 µM (active). Then `Cc1nnc2n1C(C)CN(C(=O)CCCc1nc(-c3ccncc3)no1)C2` (stereo not drawn), with “inactive”; and `COc1ccc(CC(=O)N2CCc3nc(C4CC4)nc(-c4ccc(O)cc4)c3CC2)cc1`, with “inactive”. Then `O=C1CN(Cc2ccc(-c3ccccc3)cc2)CCN1c1cc(Cl)ncn1`, with 31.6 µM (active).

On to `COc1ccc(-n2nc(C3CCN(C(=O)c4ccc(Cl)nc4)CC3)[nH]c2=O)cc1`, for which the Potency result is “inactive”. For `CCN1C(=O)Cc2cc(C(=O)NCc3cc(OC)ccc3OC)ccc21`, the Potency result was “inactive”.

For the compound `Cc1cc(S(=O)(=O)N2CCCN(C)c3ccccc32)ccc1F`, the Potency was 79.4 µM (active). Turning to `COc1ccc(C(=O)N2CCC([C@@H]3CNC[C@H]3CO)CC2)cc1OC`, the Potency entry was “inactive”. The entry for `CC(=O)c1cc(CN2CCN(c3nnc(C(F)(F)F)s3)CC2)cs1` is “inactive”; for `Cn1cc(C#N)cc1-c1nc(COc2ccccc2)nn1CC(F)(F)F` it is “inactive”. For `CCCOCCCNC(=O)c1c(C)noc1-c1ccccc1Cl`, the Potency result was “inactive”. The figure for `COCC1CN(C2CCC2)CC12CCN(C(=O)CCc1ccccc1)CC2` (stereo not drawn) is 31.6 µM (active); for `CCOC(=O)C1=CN(CC(=O)Nc2ccccc2F)S(=O)(=O)N=C1C` it is “inactive”. Regarding `CN(C)CCNC(=O)C(C)(C)Oc1nn(Cc2cccc(Cl)c2)c2ccccc12`, the Potency is 31.6 µM (active). `COc1ccc(CN2CCC3(COc4ncccc4[S+](=O)([O-])N3)C2)cc1` (stereo not drawn): the Potency result is “inactive”. The entry for `Cc1ccc(-c2ccc3nnc(CNC(=O)c4cccnc4)n3n2)cc1C` is “inactive”. Then `Cc1nc(CCNC(=O)C2CCCN(c3nc(-c4ccccc4)nc4c3CCC4)C2)n[nH]1` (stereo not drawn), with “inactive”. The figure for `O=C(Nc1cccc(Cl)c1)[C@@H]1C[C@H](c2ccc(F)cc2)N([S+](=O)([O-])C2CC2)C1` is 79.4 µM (active); for `O=C1Nc2cnccc2C2(CCN(C(=O)c3ccccc3F)C2)O1` (stereo not drawn) it is “inactive”. For `COc1cccc(-c2cc(C(=O)Nc3cccc(Cl)c3)c3cnn(C)c3n2)c1`, the Potency is 39.8 µM (active). As for `CC(=O)N1CCN(C(=O)c2cc(-c3cccc(F)c3)nc3c2cnn3C)CC1`, the Potency entry is “inactive”. Then `O=C(NC1CC1)[C@@H]1C[C@H](Oc2ccccc2)CN1C(=O)CN1CCCCCC1`, with “inactive”. Then `CCOCCOC1CCN(C(=O)Nc2cccc(F)c2)CC1`, with “inactive”.

Consider `Cn1ncc2c(C(=O)NCC(F)(F)F)cc(-c3ccc(C(F)(F)F)cc3)nc21`, for which the Potency entry was “inactive”. Then `COc1ccc(-c2nnc3n2CCN(C(=O)c2cccc(OC)c2)C3)cc1`, with “inactive”. Take `Cc1noc(C)c1S(=O)(=O)N1CCCC(c2nn[nH]n2)C1` (stereo not drawn): the Potency entry is “inactive”.

For the origin of these results see PubChem BioAssay AID1345083 (National Center for Advancing Translational Sciences (NCATS), 2018).
